Measurements from ChEMBL document CHEMBL4513146, “CO-ADD screening of Karazin Kharkiv National University (Ukraine) compounds”.
Entries with a potency or affinity are not part of this list.

Tests used:
Klebsiella pneumoniae = settings: Concentration 32 ug.mL-1;; ASSAY_TEST Inhibition of Bacterial Growth; detection method Absorption (OD600); MEDIA CAMHB; plate type 384well; NBS; CORNING #3640; time 18 hr
Candida albicans = settings: Concentration 32 ug.mL-1; ASSAY_TEST Inhibition of Fungal Growth; detection method Absorption (OD530)
Cryptococcus neoformans = settings: Concentration 32 ug.mL-1; ASSAY_TEST Inhibition of Fungal Growth; detection method Resazurin; Absorption (OD600-OD570); plate type 384well; NBS; CORNING #3640

Compound | Inhibition (Klebsiella pneumoniae) | Inhibition (Candida albicans) | Inhibition (Cryptococcus neoformans)
CSc1cccc(NC(=O)Cn2nc3c(Sc4ccc(C)cc4C)nccn3c2=O)c1 | -1.53% | 2.24% | -22%
COc1ccc(N2CCN(C(=O)Cn3nc4ccc(-c5ccccc5)nn4c3=O)CC2)cc1 | 3.53% | -1.43% | -4.25%
COc1cccc(NC(=O)Cn2nc3c4c5c(sc4ncn3c2=O)CCCC5)c1 | 10.28% | 6.83% | -22.51%
O=C(CCc1nnc2c(N3CCCCC3)nc3ccccc3n12)NCCc1ccc(Cl)cc1 | 17.22% | 2.39% | -25.04%
COc1ccc(NC(=O)Cn2nc3ccc(SC4CCCCC4)nn3c2=O)c(OC)c1 | 4.32% | -0.43% | -25.29%
CCc1ccc(N(Cc2ccc(F)cc2)S(=O)(=O)c2cccn3c(CC)nnc23)cc1 | 6.32% | 33.96% | -7.64%
COc1ccc(NC(=O)CSc2nnc3c(=O)n(-c4ccccc4)ccn23)cc1 | 0.2% | 2.88% | -4.81%
COc1ccc(NC(=O)Cn2nc3nc(Nc4ccc(F)cc4)ccn3c2=O)cc1Cl | 7.26% | 4.14% | -6.17%
O=C(Cn1nc2ccc(-c3ccc(Cl)cc3)nn2c1=O)N1CCN(c2ccccc2)CC1 | -0.57% | -1.89% | -9.03%
COc1ccc(NC(=O)Cn2nc3nc(Nc4ccc(F)cc4)ccn3c2=O)cc1F | 11.34% | 0.24% | -11.45%
CCc1ccc(Cn2c(=O)c3sccc3n3c(SCc4cccc(C(F)(F)F)c4)nnc23)cc1 | 8.34% | 1.88% | -21.14%
CCc1ccc(N(Cc2cccc(OC)c2)S(=O)(=O)c2cccn3cnnc23)cc1 | 14.16% | 4.11% | -10.89%
NC(=O)C1CCN(C(=O)CCc2nnc3c(N4CCCCC4)nc4ccccc4n23)CC1 | 15.2% | 1.8% | -5.85%
COc1cc(OC)c(NC(=O)Cn2nc3c(Oc4cccc(C)c4C)nccn3c2=O)cc1Cl | 8.97% | 0.16% | -9.4%
Cc1ccccc1CN(c1ccc(C(C)C)cc1)S(=O)(=O)c1cccn2c(C)nnc12 | 8.89% | 4.49% | -10.58%
Cc1cc(C)cc(N(Cc2c(F)cccc2Cl)S(=O)(=O)c2cccn3cnnc23)c1 | 7.41% | 3.71% | -5.6%
CCOc1ccc(-n2ccn3c(SCC(=O)Nc4ccccc4C(F)(F)F)nnc3c2=O)cc1 | 17.14% | 2.4% | -14.22%
CCc1ccc(N(Cc2ccccc2)S(=O)(=O)c2cccn3cnnc23)cc1 | 1.9% | 2.34% | -3.81%
O=C(CSc1nc2ccccc2n2cnnc12)Nc1ccc2c(c1)OCCO2 | 4.35% | 2.01% | -3.4%
CC(C)CCNC(=O)CSc1nnc2c3cc(-c4ccccc4)nn3ccn12 | 15.29% | 4.42% | -17.81%
CSc1ccc(CNC(=O)Cn2nc3c(Oc4ccc(C)cc4)nccn3c2=O)cc1 | -2.38% | 4.95% | -4.29%
CCOc1ccc(NC(=O)Cn2nc3ccc(-c4ccc(C)c(C)c4)nn3c2=O)cc1 | 4.27% | 1.39% | -10.52%
Cc1ccc(Cn2c(=O)c3ccccc3n3c(=O)n(CC#N)nc23)cc1 | 6.47% | -0.23% | -25%
COC(=O)c1cccc(NC(=O)Cn2nc3c(Oc4ccccc4)nccn3c2=O)c1 | 3.42% | 3.07% | -9.43%
COc1ccc(NC(=O)CSc2nnc3c(=O)n(-c4cccc(F)c4)ccn23)cc1OC | 7.43% | 3.49% | -8.06%
COc1ccc(NC(=O)c2ccc3nn(CC(=O)Nc4cc(Cl)ccc4OC)c(=O)n3c2)cc1 | 1.5% | 2.28% | -8.79%
COc1ccccc1NC(=O)Cn1nc2c(SCc3ccc(Cl)cc3)nccn2c1=O | 9.59% | 1.74% | -17.01%
O=C(NCc1ccccc1)c1ccc2nn(CC(=O)N3CCN(c4ccccc4)CC3)c(=O)n2c1 | 13.57% | 3.02% | -23.82%
